Measured values from PubChem BioAssay (NCI).
About 79,000 compounds went through this panel and 15% of them were active in at least one assay; those are over-represented in the sample as a whole. Calls of active or inactive are those of the source. Rule as the data show it: active = growth inhibition above about 70%; inactive = the rest.

Key:
[1] = NCI Yeast Anticancer Drug Screen. Data for the rad52 strain (AID 147);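 also: 0% = growth of vehicle-treated control cultures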; conditions: S. cerevisiae rad52 mutant growth inhibition, active compounds read high
Outline: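 Measured: yeast growth inhibition. System: strain with a defined DNA damage repair alteration. Reference: vehicle-treated control cultures.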

[2] = NCI Yeast Anticancer Drug Screen. Data for the wt1 strain (AID 149);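 also: 0% = growth of vehicle-treated wt1 cultures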; conditions: S. cerevisiae wt1 strain (SPY 50644) growth inhibition, active compounds read high
Outline: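 Each compound is tested on wt1 yeast and the loss of growth versus vehicle gives the inhibition value.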

[3] = NCI Yeast Anticancer Drug Screen. Data for the rad50EPP+ strain (AID 151);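 also: 0% = growth of vehicle-treated control cultures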; conditions: S. cerevisiae rad50 mutant strain, active compounds read high
Outline: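 One strain with a rad50 alteration (rad50EPP+) was compound-treated, its growth then compared to that of vehicle controls.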

[4] = NCI Yeast Anticancer Drug Screen. Data for the rad50 strain (AID 155);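 also: 0% = growth of vehicle-only cultures of the same strain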; conditions: S. cerevisiae rad50 strain growth inhibition, active compounds read high
Outline: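 Vehicle-treated cultures provide the reference for the growth inhibition reported for compound-exposed, repair-deficient yeast.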

[5] = NCI Yeast Anticancer Drug Screen. Data for the mec2-1 strain (AID 157); conditions: S. cerevisiae mec2-1 strain, active compounds read high
Outline: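 Test agents were screened against the mec2-1 yeast strain, with defined DNA repair or cell cycle alteration. Growth was scored as inhibition against vehicle-only controls.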

[6] = NCI Yeast Anticancer Drug Screen. Data for the rad14 strain (AID 159);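 also: 0% = growth of vehicle-treated control cultures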; conditions: S. cerevisiae rad14 strain growth inhibition, active compounds read high
Outline: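 Inhibition of growth is reported for a repair-deficient yeast mutant following compound treatment, calculated relative to cultures that received vehicle.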

[7] = NCI Yeast Anticancer Drug Screen. Data for the sgs1 mgt1 strain (AID 161);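 also: 0% = growth of cultures given vehicle only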; conditions: S. cerevisiae sgs1 mgt1 strain, active compounds read high
Outline: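 Mutant yeast exposed to compound; growth scored against vehicle-only wells.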

[8] = NCI Yeast Anticancer Drug Screen. Data for the CLN2oe strain (AID 163);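 also: 0% = growth of vehicle-only control cultures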; conditions: S. cerevisiae CLN2oe strain, active compounds read high
Outline: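 Here, growth inhibition in a cell-cycle-altered yeast strain after compound exposure was quantified against vehicle control growth.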

[9] = NCI Yeast Anticancer Drug Screen. Data for the cln2 rad14 strain (AID 165);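 also: 0% = growth equal to vehicle treated cultures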; conditions: S. cerevisiae cln2 rad14 strain, active compounds read high
Outline: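 Growth of compound-exposed yeast (cln2 rad14 genotype) measured and expressed as inhibition relative to vehicle.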

[10] = NCI Yeast Anticancer Drug Screen. Data for the bub3 strain (AID 167); conditions: S. cerevisiae bub3 mutant strain, active compounds read high
Outline: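 Mutant yeast screening strain plus compound; vehicle-treated cultures serve as the 0% inhibition reference.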

[11] = NCI Yeast Anticancer Drug Screen. Data for the wt2 strain (AID 169); conditions: S. cerevisiae wt2 strain growth inhibition, active compounds read high
Outline: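 Genetically defined yeast strains from a DNA-repair/cell-cycle panel were used. Compound-exposed yeast growth was measured, and the inhibition was calculated relative to vehicle treatment.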

[12] = NCI Yeast Anticancer Drug Screen. Data for the mlh1 strain (AID 171);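 also: 0% = growth of vehicle-treated control cultures of the same strain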; conditions: S. cerevisiae mlh1 strain growth inhibition, active compounds read high
Outline: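 Here the genetically defined yeast mutant is grown with each compound, and the extent to which its growth falls below that of vehicle-exposed cells is reported.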

[13] = NCI Yeast Anticancer Drug Screen. Data for the sgs1 strain (AID 173);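 also: 0% = growth of vehicle-only control cultures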; conditions: S. cerevisiae sgs1 mutant, active compounds read high
Outline: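 Relative growth inhibition, referenced to vehicle, was determined in a yeast strain with a defined alteration affecting DNA damage repair or cell cycle control after compound exposure.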

[14] = NCI Yeast Anticancer Drug Screen. Data for the rad18 strain (AID 177); conditions: S. cerevisiae rad18 mutant growth inhibition, active compounds read high
Outline: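 Screen uses a yeast strain with a defined lesion in DNA damage repair; compound effect is read as loss of growth compared to untreated vehicle cultures.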

[15] = NCI Yeast Anticancer Drug Screen. Data for the mlh1 rad18 strain (AID 175); conditions: S. cerevisiae mlh1 rad18 strain growth inhibition, active compounds read high
Outline: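 In this whole-cell yeast screen, a strain with altered DNA damage repair is challenged with compound, and its growth is measured against matched vehicle-treated controls.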

[16] = at 5.0 µM (retest, dose inferred, filed as 0.5)
[17] = at 50.0 µM (retest, dose inferred, filed as 5.0)

Measured: growth inhibition

CN[C@@H]1C[C@H]2O[C@@](C)([C@@H]1OC)n1c3ccccc3c3c4c(c5c6ccccc6n2c5c31)C(=O)N[C@@H]4O
inactive: [1]; at 1.2 µM 11% | [1]; at 3.7 µM 35% | [1]; at 11.0 µM 22% | [1]; at 33.0 µM 24% | [1]; at 100.0 µM 38% | [2]; at 1.2 µM -24% | [2]; at 3.7 µM 16% | [2]; at 11.0 µM 15% | [2]; at 33.0 µM 7% | [2]; at 100.0 µM 8% | [3]; at 1.2 µM -23% | [3]; at 3.7 µM -18% | [3]; at 11.0 µM -9% | [3]; at 33.0 µM -11% | [3]; at 100.0 µM 21% | [4]; at 1.2 µM -34% | [4]; at 3.7 µM -41% | [4]; [16] -17% | [4]; at 11.0 µM -23% | [4]; at 33.0 µM -33% | [4]; [17] 6% | [4]; at 50.0 µM 50.4% | [4]; at 100.0 µM 2% | [5]; at 1.2 µM -53% | [5]; at 3.7 µM -44% | [5]; [16] -9% | [5]; at 11.0 µM -36% | [5]; at 33.0 µM -9% | [5]; [17] 30% | [5]; at 50.0 µM 35% | [5]; at 100.0 µM 19% | [6]; at 1.2 µM -31% | [6]; at 3.7 µM -34% | [6]; at 11.0 µM -31% | [6]; at 33.0 µM -9% | [6]; at 100.0 µM 67% | [7]; [16] -1% | [7]; [17] 24% | [7]; at 50.0 µM 16.4% | [8]; at 1.2 µM -8% | [8]; at 3.7 µM -8% | [8]; at 11.0 µM 5% | [8]; at 33.0 µM 12% | [8]; at 100.0 µM 20% | [9]; [16] 13% | [9]; [17] 38% | [9]; at 50.0 µM 22.4% | [10]; at 1.2 µM -11% | [10]; at 3.7 µM -10% | [10]; [16] 30% | [10]; at 11.0 µM 13% | [10]; at 33.0 µM 32% | [11]; at 1.2 µM -36% | [11]; at 3.7 µM -16% | [11]; at 11.0 µM 15% | [11]; at 33.0 µM -21% | [11]; at 100.0 µM 21% | [12]; at 1.2 µM -20% | [12]; at 3.7 µM -12% | [12]; at 11.0 µM -16% | [12]; at 33.0 µM 0% | [12]; at 100.0 µM -7% | [13]; at 1.2 µM -1% | [13]; at 3.7 µM -5% | [13]; at 11.0 µM 1% | [13]; at 33.0 µM 8% | [13]; at 100.0 µM 43% | [14]; at 1.2 µM -8% | [14]; at 3.7 µM -7% | [14]; at 11.0 µM -3% | [14]; at 33.0 µM 10% | [14]; at 100.0 µM 25%
active: [10]; [17] 83% | [10]; at 50.0 µM 74.5% | [10]; at 100.0 µM 74%

Cc1cc(Cl)nc2nc(Cl)c(N)cc12
active: [6]; at 100.0 µM 78% | [7]; at 50.0 µM 73.5% | [11]; at 100.0 µM 94% | [12]; at 100.0 µM 80% | [15]; [17] 84% | [14]; at 100.0 µM 80%
inactive: [1]; at 1.2 µM -8% | [1]; at 3.7 µM -3% | [1]; at 11.0 µM -10% | [1]; at 33.0 µM 16% | [1]; at 100.0 µM 69% | [2]; at 1.2 µM -16% | [2]; at 3.7 µM -7% | [2]; at 11.0 µM -2% | [2]; at 33.0 µM 2% | [2]; at 100.0 µM 27% | [3]; at 1.2 µM -17% | [3]; at 3.7 µM -17% | [3]; at 11.0 µM -13% | [3]; at 33.0 µM 0% | [3]; at 100.0 µM 49% | [4]; at 1.2 µM -4% | [4]; at 3.7 µM -18% | [4]; [16] 11% | [4]; at 11.0 µM -4% | [4]; at 33.0 µM 8% | [4]; [17] 55% | [4]; at 50.0 µM 38.6% | [4]; at 100.0 µM 51% | [5]; at 1.2 µM -13% | [5]; at 3.7 µM -17% | [5]; [16] 7% | [5]; at 11.0 µM -7% | [5]; at 33.0 µM 32% | [5]; [17] 62% | [5]; at 50.0 µM 62.9% | [5]; at 100.0 µM 44% | [6]; at 1.2 µM 1% | [6]; at 3.7 µM 2% | [6]; at 11.0 µM 1% | [6]; at 33.0 µM 28% | [7]; [16] -11% | [7]; [17] 55% | [8]; at 1.2 µM 4% | [8]; at 3.7 µM 1% | [8]; at 11.0 µM 5% | [8]; at 33.0 µM 6% | [8]; at 100.0 µM 54% | [9]; [16] 29% | [9]; [17] 42% | [9]; at 50.0 µM 22.6% | [10]; at 1.2 µM -20% | [10]; at 3.7 µM -2% | [10]; [16] -24% | [10]; at 11.0 µM -4% | [10]; at 33.0 µM 1% | [10]; [17] 30% | [10]; at 50.0 µM 48.2% | [10]; at 100.0 µM 67% | [11]; at 1.2 µM -22% | [11]; at 3.7 µM -16% | [11]; at 11.0 µM -24% | [11]; at 33.0 µM 21% | [12]; at 1.2 µM -16% | [12]; at 3.7 µM -2% | [12]; at 11.0 µM -2% | [12]; at 33.0 µM 14% | [13]; at 1.2 µM -2% | [13]; at 3.7 µM -6% | [13]; at 11.0 µM -1% | [13]; at 33.0 µM 13% | [13]; at 100.0 µM 63% | [15]; [16] 11% | [14]; at 1.2 µM -29% | [14]; at 3.7 µM -24% | [14]; at 11.0 µM -10% | [14]; at 33.0 µM 35%
